# Assay outcomes as filed in PubChem.
# The sample as a whole holds a higher share of hits than the screen did.
# Pf Dd2 growth – blocks in vitro growth of P. falciparum Dd2; P. falciparum Dd2 growth, SYBR Green, 72 h; Potency, µM (highest dose often 28.9 µM), for inactives: top-dose activity, negative = inhibition, actives largely listed as inhibitors; 120,000 compounds, 4.3% hits; AID 1347417; active means well fitted inhibition curve with a large enough effect;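 further: plate controls were DMSO vehicle for no effect and reference drug for full effect; nearly all actives have a fitted effect of over 65% in size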
#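 Readout: SYBR Green fluorescence, 485 nm excitation, 535 nm emission, after ~16 h lysis at 37C. Before that, Dd2-infected red cells (2.5% hematocrit) grew 72 h with compound, 29 uM top final concentration.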
# Starred values were filed as active, the others as inactive; i = inactive; [ ] = another dose, or the depositor's remark. Potency means the concentration at half of the fitted maximal effect.
SMILES,Pf Dd2 growth
CCNc1nc2c(c(=O)[nH]c(=O)n2C)n1CC(O)COc1ccc(Cl)cc1Cl (stereo not drawn),-13.5%
Cc1noc(C)c1Cc1ccc(C(=O)N2[C@H]3CC[C@@H]2c2cnc(-c4ccccc4)nc2C3)o1,0.631µM*
CCOC(=O)CCNC(=O)N1CCC(N2C(=O)C3(CCCCC3)C2c2ccncc2)CC1 (stereo not drawn),-0.9%
CC1(C(=O)NC2CC2)CCCc2cnc(Nc3cccnc3)nc21 (stereo not drawn),i
Cc1ccccc1-n1nc(-c2c(C)nc3c(OCC(=O)OC(C)(C)C)cccn3c2=O)cc1C,-24.3%
C[C@H]1CCCN1C(=O)c1nnc(COc2ccc(Cl)cc2)n1-c1ccccc1,-12.4%[44.1 µM]
COc1ccc([N+](=O)[O-])cc1NC(c1nnc(-c2ccccc2)o1)c1ccccc1F (stereo not drawn),12.6µM*
CCCSc1nc2ccccc2c(=O)n1-c1ccccc1OC,-8.1%
COc1ccc(-c2nnc3n2CCN(C(=O)c2ccc(Cl)nc2)C3)cc1,-13.7%
O=C(C1CCCC1)N1CCC2(CC1)CC(Cc1ccccc1)=NO2,21.3%
COc1ccccc1CC(=O)Nc1ccc2c(N3CCCCC3)ncnc2c1,14.1µM*
O[C@@H]1C[C@@H](c2nnc3n2CCN(Cc2ccc(F)cc2F)C3)N(Cc2cccnc2)C1,-6.5%
Cc1cccc(Cn2c(SCc3ccc(C(=O)NC4CCCCC4)cc3)nc3cccnc32)c1,10µM*
C#C[C@H]1CN2CC[C@H]1C[C@@H]2CNCc1ccc(C(C)C)cc1,i
COc1ccc(-c2nc(CSCC(=O)N3CCN(c4ccc(OC)cc4)CC3)c(C)o2)cc1,-11.0%
CN(C)c1ccc(C(=O)NC[C@H]2C[C@@H]3CCN2C[C@@H]3CN2CCN(c3ccccn3)CC2)cc1,0.8%
CCn1nccc1C(=O)N1C[C@@H](CO)[C@H](c2ccncc2)C1,30.7%
COCCn1c(CO)nnc1C1CC(NC(=O)c2cccc(C)c2Cl)C1 (stereo not drawn),-13.8%
CSc1ccc(CNC(=O)CCc2conc2-c2cccc(C)c2)cc1,13.1%
CC1CCCN(Cc2c(O)ccc3c(=O)c(Oc4ccccc4Cl)c(C(F)(F)F)oc23)C1 (stereo not drawn),0.891µM*
Cc1nc(-c2cccs2)cc([C@H]2CN3CC[C@H]2C[C@@H]3CO)n1,11.2µM*
O=C(CCn1ccc(=O)[nH]c1=O)N1CCc2nc(-c3ccccc3)[nH]c2C1,i
COCCN1CC(CNc2nc(CCN)nc3sc(C)c(C)c23)CC1=O (stereo not drawn),-0.8%
COCC1CN(C)CC12CCN(Cc1ccc(F)c(Cl)c1)CC2 (stereo not drawn),5.01µM*
c1cncc(-c2ccnc(NCC(c3cccnc3)N3CCCCC3)n2)c1 (stereo not drawn),-13.4%
SMILES,Pf Dd2 growth
CC(C)c1noc(C2CCCN(S(C)(=O)=O)CCC(=O)NCC2)n1 (stereo not drawn),2.2%
COc1ccc(S(=O)(=O)Nc2ccc(C)n(CC(=O)N(C)C)c2=O)cc1,i
c1ccc(CC2=NOC3(CCCN(Cc4ccns4)C3)C2)cc1 (stereo not drawn),6.31µM*
CCNC(=O)NC[C@H]1C[C@@H]2CCN1C[C@@H]2c1cc(-c2cccs2)nn1C,i
O=C(Cn1nc2c(cc1=O)CCCCC2)N1CCN(Cc2ccccc2)CC1,4.8%
Cc1cc(C(=O)N2CCOC[C@H](Oc3ccc(S(C)(=O)=O)cc3)C2)c(C(F)(F)F)o1,-12.7%
CC1=Nc2cc(C(=O)NC3CCCC3)ccc2Sc2ccc(C)cc21,-16.6%
COc1ccccc1CCN1CCCC(CN(C)C(=O)CN2C(=O)CNC2=O)C1 (stereo not drawn),5.2%
COC(=O)c1ccc2c(=O)n3nc(Nc4cc(OC)ccc4OC)sc3nc2c1,91.3%
CCOc1ccc2nc(N(Cc3cccnc3)C(C)=O)sc2c1,i
CN(Cc1cccnc1)c1nc2c(c(=O)[nH]1)CCN(Cc1cccnc1)CC2,-14.0%[5.79 µM]
Cc1cccc(OCC(=O)NCc2nnc3c(-c4nc(C)no4)cccn23)c1,-2.8%
Cc1occc1C(=O)N1CCC(N2CCCC(C(=O)NCc3ccccn3)C2)CC1 (stereo not drawn),4.2%
CCOc1ccc(NC(=O)NCCc2noc(-c3ccccc3)n2)cc1,-8.5%
Cn1nc(-c2ccc(F)cc2)cc1[C@H]1CN2CC[C@H]1C[C@@H]2CNC(=O)c1cccs1,12.6µM*
COc1ccc(CCNC(=O)c2ccc(Cn3c(=O)c4ccccc4n(Cc4ccc(C)cc4)c3=O)cc2)cc1OC,21.2%
Cc1ccc(C)c(N2CCN(C(=O)c3ccc4[nH]c(C)c(C)c4c3)CC2)c1,-7.5%
O=C(Cc1c[nH]c2ncc(-c3ccccc3F)cc12)NCc1cccnc1,-2.4%[44.1 µM]
CCCCNC(=O)Cc1csc2nc(C)c(-c3cc(C)n(-c4ccc(C)cc4)n3)c(=O)n12,-7.7%
CS(=O)(=O)N1C[C@@H](COc2ccccc2)[C@H](C(N)=O)C1,9.4%
O=C(NCc1ccc(F)cc1)NC1CCc2n[nH]c(=O)n2CC1 (stereo not drawn),41.8%
Cc1ccc(C(=O)N2CCN(C(=O)c3nnn4c3COC(c3ccc(Cl)cc3)C4)CC2)c(C)c1 (stereo not drawn),-1.8%
Cc1nc(-c2ccco2)cc([C@H]2CN3CC[C@H]2C[C@@H]3CNCc2ccccc2)n1,1.12µM*
O=C(c1ccncc1)N1CCC(Oc2ccc(-c3noc(-c4ccccc4)n3)cc2)C1 (stereo not drawn),-4.0%[5.79 µM]
Cc1ccc(Cl)cc1-n1nc(-c2c(C)nc3scc(CC(=O)NCCC(C)C)n3c2=O)cc1C,7.94µM*
SMILES,Pf Dd2 growth
CCN(CC)C(=O)C[C@@H]1CCNC[C@@H]1Cc1cc(-c2ccc(C(C)(C)C)cc2)on1,4.47µM*
CC1Oc2ccc(NC(=O)Cc3cccs3)cc2CN(Cc2ccc(Cl)cc2)C1=O (stereo not drawn),i
C#CCN(CC=C)Cc1cnc(S(=O)(=O)CC)n1CCCc1ccccc1,i
Cc1ccccc1CC(=O)N1CCN(c2cc(-c3cccs3)[nH]n2)CC1,i
O=C(NC1CCN(C(=O)N2CC3CC(C2)[C@H]2CCCC(=O)N2C3)CC1)C1CCCCC1 (stereo partly drawn),4.8%
Cc1ccc(CCNC(=O)C(C)n2nc(C)c3c(C)n(-c4ccc(C)cc4)nc3c2=O)cc1 (stereo not drawn),i
CCOCCCNC(=O)N1c2ccccc2CC1c1nc(C(C)C)no1 (stereo not drawn),i[5.79 µM]
COCCCNC(=O)N1CCCCCCn2c(nnc2-c2ccc(F)cc2)CC1,-10.6%
COc1ccc(OC)c(CN2CCNc3cnc(Nc4cccnc4)cc3C2)c1,i
Cc1ccc2nc(CO[C@H]3CN(Cc4nccn4C)C[C@H]3F)[nH]c2c1,-0.7%[44.1 µM]
CCCCNC(=O)Cc1csc2nc(C)c(-c3cc(C)n(-c4cccc(Cl)c4)n3)c(=O)n12,7.94µM*
COc1ccc(C(=O)N2CCCOCCNC(=O)[C@@H]3CCCC[C@@H]32)cn1,10.7%
NC(=O)[C@@H]1CN(C(=O)COc2ccccc2)C[C@H]1COc1ccccc1,13.7%
Clc1ccc(CNC[C@H]2Cn3c(-c4ccccc4)cnc3CO2)cc1,-12.1%[44.1 µM]
CCc1ccc(Nc2nc(-c3ccccc3F)no2)cc1,i
COCCC(=O)N1CCC2(CCN(CC(=O)O)CC2)C(CO)C1 (stereo not drawn),0.6%
O=C(NC1CCCCC1)c1ccc2c(c1)N(Cc1cccc(F)c1)C(=O)c1ccccc1S2,9.7%
CCOCCOC1CCN(C(=O)Cc2c[nH]c3ccccc23)CC1,26.5%
CCOc1cccc(CN2CCOc3ccc(C(=O)NCc4ccccc4F)cc3C2)c1,i
CSc1cccc(NC(=O)NC[C@H]2C[C@@H]3CCN2C[C@@H]3CN(C)c2ccccc2)c1,8.91µM*
Cc1cccc(NC(=O)N2CCC(Oc3ncccc3C(=O)N3CCCCC3)C2)c1C (stereo not drawn),-4.4%
COc1ccc(CCC(=O)N2CC(F)(F)C[C@H]2c2nc(C)no2)cc1,-3.2%
CC(C)C[C@@H]1N[C@H](C(=O)N2CCCC2)Cc2c[nH]c3cccc1c23,-18.3%[44.1 µM]
